The AC50 is the midpoint of the concentration-response curve, whichever way the signal moves.

The nature of test [1]: Tanguay_ZF_120hpf_MORT_legacy: (Legacy) Oregon State University Tanguay Lab 120 Hour Post-fertilization zebrafish Assay for Mortality (AID 2283633). The method, boiled down: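 Dechorionated Tropical 5D wild-type zebrafish embryos, one per well from 6 hpf, static exposure in 0.64% DMSO at 28C until 120 hpf. Mortality scored as binary by brightfield microscopy at 24 and 120 hpf.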

A short description of test [2]: Tanguay_ZF_120hpf_YSE_legacy: (Legacy) Oregon State University Tanguay Lab 120 Hour Post-fertilization zebrafish Assay for Yolk Sac Edema (AID 2283634). In a few lines: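 Dechorionated Tropical 5D wild-type zebrafish embryos were exposed statically, one per well, from 6 to 120 hpf at 28C in 0.64% DMSO. Yolk sac edema was scored present/absent by brightfield at 120 hpf, and dead embryos were excluded.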

Test [3] is described as follows: Tanguay_ZF_120hpf_AXIS_legacy: (Legacy) Oregon State University Tanguay Lab 120 Hour Post-fertilization zebrafish Assay for Body Axis Malformation (AID 2283635).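 As to AC50: potency for an increased fraction of larvae scored with body axis malformation.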 The method, boiled down: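 Dechorionated wild-type Tropical 5D zebrafish embryos, one per well, statically exposed from 6 hpf to 120 hpf at 28C in 0.64% DMSO final. Body axis malformation scored present/absent by brightfield microscopy at 120 hpf; dead embryos excluded.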

Test [4] can be described thus: Tanguay_ZF_120hpf_EYE_legacy: (Legacy) Oregon State University Tanguay Lab 120 Hour Post-fertilization zebrafish Assay for Eye Malformation (AID 2283636).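 Also: binary presence or absence of eye malformation scored by brightfield in 120 hpf larvae.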 In a few lines: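 Binary brightfield scoring of eye defects at 120 hpf after static exposure from 6 hpf of single pronase-dechorionated wild-type embryos (28C, 0.64% DMSO). Non-mortality endpoints omitted where embryos died; fit vs DMSO.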

Test [5] is described as follows: Tanguay_ZF_120hpf_SNOU_legacy: (Legacy) Oregon State University Tanguay Lab 120 Hour Post-fertilization zebrafish Assay for Snout Malformation (AID 2283637). The method, boiled down: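 Binary snout-malformation call at 120 hpf in wild-type 5D embryos, chorion removed by pronase, under static exposure from 6 hpf at 28C (0.64% DMSO). Embryos dying by 24 or 120 hpf excluded.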

A short description of test [6]: Tanguay_ZF_120hpf_JAW_legacy: (Legacy) Oregon State University Tanguay Lab 120 Hour Post-fertilization zebrafish Assay for Jaw Malformation (AID 2283638). In a few lines:
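Dechorionated Tropical 5D wild-type zebrafish embryos, one per well, exposed statically from 6 hpf to 120 hpf at 28C in 0.64% DMSO. Jaw malformation was scored by brightfield microscopy as present or absent. It was not scored in dead embryos.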

The nature of test [7]: Tanguay_ZF_120hpf_PE_legacy: (Legacy) Oregon State University Tanguay Lab 120 Hour Post-fertilization zebrafish Assay for Pericardial Edema (AID 2283640). In a few lines:
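Tropical 5D wild-type zebrafish embryos were statically exposed until 120 hpf at 28C, with 0.64% DMSO final. Pericardial edema was scored by brightfield as present or absent; endpoints were not scored in dead embryos.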

The nature of test [8]: Tanguay_ZF_120hpf_BRAI_legacy: (Legacy) Oregon State University Tanguay Lab 120 Hour Post-fertilization zebrafish Assay for Brain Malformation (AID 2283641). In a few lines: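 Tropical 5D wild-type zebrafish embryos exposed statically until 120 hpf at 28C, 0.64% DMSO final, sealed and dark. Brain malformation scored present/absent by brightfield at 120 hpf; dead embryos excluded. Trimethyltin chloride 5uM positive control.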

A short description of test [9]: Tanguay_ZF_120hpf_CFIN_legacy: (Legacy) Oregon State University Tanguay Lab 120 Hour Post-fertilization zebrafish Assay for Caudal Fin Malformation (AID 2283649). In a few lines: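 Dechorionated Tropical 5D wild-type embryos, one per well from 6 hpf, static exposure to 120 hpf at 28C in 0.64% DMSO. Caudal fin malformation scored by brightfield as present/absent; not scored in dead embryos.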

A short description of test [10]: Tanguay_ZF_120hpf_PIG_legacy: (Legacy) Oregon State University Tanguay Lab 120 Hour Post-fertilization zebrafish Assay for Pigmentation Malformation (AID 2283650). In a few lines: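 Pigment malformation recorded as a binary call at 120 hpf in zebrafish (Tropical 5D) exposed singly from 6 hpf after pronase dechorionation. Static, sealed, 28C exposure, 0.64% DMSO; mortality excludes scoring; positive-direction fit against DMSO.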

Test [11] is described as follows: Tanguay_ZF_120hpf_SWIM_legacy: (Legacy) Oregon State University Tanguay Lab 120 Hour Post-fertilization zebrafish Assay for Swim Bladder Malformation (AID 2283654).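 Also: swim bladder malformation in each larva scored yes or no under brightfield.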 The method, boiled down:
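Scoring is binary for swim bladder defects at 120 hpf, by brightfield inspection of zebrafish larvae. Embryos were exposed singly from 6 hpf after pronase dechorionation, at 28C with 0.64% DMSO; mortality excluded scoring.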

The nature of test [12]: Tanguay_ZF_120hpf_TRUN_legacy: (Legacy) Oregon State University Tanguay Lab 120 Hour Post-fertilization zebrafish Assay for Truncated Body (AID 2283655). In a few lines:
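Dechorionated Tropical 5D wild-type embryos placed singly from 6 hpf and statically exposed to 120 hpf at 28C, final DMSO 0.64%. Truncated body scored as present/absent by brightfield; not scored in dead embryos.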

A short description of test [13]: Tanguay_ZF_120hpf_NC_legacy: (Legacy) Oregon State University Tanguay Lab 120 Hour Post-fertilization zebrafish Assay for Notochord and Tail Malformation (AID 2283656). The method, boiled down: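 Binary scoring of notochord distortion by brightfield microscopy; embryos dying were not scored. Wild-type Tropical 5D embryos, chorion removed, exposed singly and statically from 6 to 120 hpf, 28C, sealed, 0.64% DMSO.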

Test [14] in a line: Tanguay_ZF_120hpf_SOMI_legacy: (Legacy) Oregon State University Tanguay Lab 120 Hour Post-fertilization zebrafish Assay for Somite Malformation (AID 2283647). The method, boiled down: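 Dechorionated Tropical 5D wild-type zebrafish embryos, one per well from 6 hpf, statically exposed at 28C to 120 hpf in 0.64% DMSO; somite malformation scored present/absent by brightfield; trimethyltin 5 uM positive control; dead embryos not scored.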

Test [15] is described as follows: Tanguay_ZF_120hpf_PFIN_legacy: (Legacy) Oregon State University Tanguay Lab 120 Hour Post-fertilization zebrafish Assay for Pectoral Fin Malformation (AID 2283648).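 Also: each larva judged yes or no for fin defect by brightfield with dead larvae skipped.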 The method, boiled down: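 Pectoral fin malformation was recorded as a binary endpoint at 120 hpf in wild-type Tropical 5D larvae, which had been dechorionated and exposed statically from 6 hpf at 28C in 0.64% DMSO. Dead embryos were excluded.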

Test [16] in a line: Tanguay_ZF_120hpf_CIRC_legacy: (Legacy) Oregon State University Tanguay Lab 120 Hour Post-fertilization zebrafish Assay for Circulatory Malformation (AID 2283651). In a few lines: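 Binary circulatory malformation call at 120 hpf by brightfield imaging of zebrafish larvae; chorion removed at 4 hpf, static exposure from 6 hpf in sealed dark plates at 28C, final DMSO 0.64%; non-mortality endpoints skipped if embryo died.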

Records with an inconclusive call do not appear. Active and inactive are the calls of the source. The calls were made as follows: active = hit-call score of the fitted dose curve at least 0.9, where 1 is the maximum; inconclusive = response in the unintended direction; inactive = score below 0.9.

Turning to `CS/C(C)=N/OC(=O)N(C)SN(C)C(=O)O/N=C(\C)SC`, the compound was classed as inactive in test [1], in test [2], in [4], in test [5], in test [6] and in [7]. Also, the call in test [8], in test [9], in test [10], in test [11] and in test [12] was inactive. In addition, the values for the AC50 in test [3] and in test [13] were 24.4 µM (active) and 25 µM (active), respectively.

On to `CNC(=S)S`, for which the compound was called inactive in test [1], in test [2], in test [3], in test [4], in [5] and in [6]. For the same compound, the call in test [7], in test [8], in test [14], in [15], in [9] and in test [10] was inactive. In addition, the call in test [12] and in [13] was inactive.

Consider `CC(Oc1ccc(Cl)cc1Cl)C(=O)O` (stereo unspecified), for which the call in [1], in test [2], in [3], in test [4], in test [5] and in test [7] was inactive. Also, the compound was called inactive in test [8], in [15], in [9], in test [10], in [16] and in test [11]. In addition, the result in test [13] was inactive.

For the compound `CCCCC(CC)COC(=O)c1ccccc1C(=O)OCC(CC)CCCC` (stereo unspecified), the compound was called inactive in test [1], in test [2], in test [3], in test [4], in test [5] and in [6]. For the same compound, the outcome in test [8], in test [14], in test [15], in [9], in test [10] and in test [16] was inactive. Moreover, the compound was classed as inactive in [11], in test [12] and in [13].

With `CC(C)C1(C)N=C(c2nc3ccccc3cc2C(=O)O)NC1=O` (stereo unspecified), the compound was classed as inactive in test [2], in test [4], in test [5], in test [6], in [7] and in [8]. In addition, the result in test [14], in [15], in test [10], in [16], in test [11] and in test [12] was inactive. In addition, in test [13], the compound was called inactive.

Consider `N#CC(CCc1ccc(Cl)cc1)(Cn1cncn1)c1ccccc1` (stereo unspecified), for which the compound was classed as inactive in test [1], in [2], in test [3], in test [5], in [6] and in [7]. For the same compound, the call in [8], in test [14], in [15], in [9], in test [10] and in test [16] was inactive. Also, the compound was called inactive in [11] and in test [13].

For the compound `CCNc1nc(Cl)nc(NCC)n1`, the outcome in test [1], in [2], in test [3], in test [4], in test [5] and in [6] was inactive. Besides, the compound was classed as inactive in [7], in test [8], in test [14], in test [15], in test [9] and in test [16]. The compound was classed as inactive in test [11] and in test [12].

Source of the values: PubChem BioAssay (EPA / NIEHS).
